Calb biofilm kill – clotrimazole potentiators killing Candida biofilms, primary screen, with clotrimazole, Alamar Blue. C. albicans biofilm + clotrimazole. inhibition, % at 6 µM. 85,000 compounds, 0.14% hits. AID 834, 2007;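 active = inhibition above 20%; inactive = inhibition below 20%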;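 also: preformed 24 hr biofilms exposed to compound for 48 hr; 0% = biofilm without compound and 100% = blank killed by clotrimazole plus chlorhexidine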
ERa coact pot – enhancers of ERα–SRC-1 coactivator binding, primary screen, biochemical, TR-FRET, ERα LBD, low estradiol. TR-FRET ERalpha-LBD/SRC-Cy5 coactivator binding, 2 h; 100 = basal binding, no effect. coactivator binding (% of control), % at 25.6 µM. 86,000 compounds, 1.3% hits; in the data active = activity above about 200%;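 also: binding measured in presence of low estradiol as agonist stimulus; 0% = peptide alone without receptor and 100% = receptor with peptide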
ERa SRC1 inh – ERα–SRC-1 coactivator interaction inhibitors, primary screen, biochemical, TR-FRET, ERα LBD, estradiol-bound; inhibition, % at 25.6 µM; TR-FRET ER-alpha LBD / SRC-1 peptide; AID 629, 2007; 86,000 compounds, 1.7% hits; Estrogen receptor (Homo sapiens), P03372; in the data active = inhibition above about 50%;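 also: 0% = receptor plus peptide control and 100% = peptide only without receptor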
ERb coact inh – inhibitors of ERβ-SRC1 coactivator interaction, primary screen, biochemical, TR-FRET, ERβ LBD, SRC-1 peptide. inhibition, % at 25.6 µM. TR-FRET ER-beta LBD / SRC1-Cy5 peptide binding; receptor agonist-loaded with 1 µM estradiol. 86,000 compounds, 1.3% hits. AID 633, 2007. Estrogen receptor beta (Homo sapiens), Q92731;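 active = compounds whose percent inhibition of the receptor-coactivator binding signal exceeds about 50% in the single-dose screen, limit read from the data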;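 also: 0% = receptor plus peptide wells without compound and 100% = peptide-only wells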
Target sequence (Q92731 whole entry, looked up, the tested form may be a part): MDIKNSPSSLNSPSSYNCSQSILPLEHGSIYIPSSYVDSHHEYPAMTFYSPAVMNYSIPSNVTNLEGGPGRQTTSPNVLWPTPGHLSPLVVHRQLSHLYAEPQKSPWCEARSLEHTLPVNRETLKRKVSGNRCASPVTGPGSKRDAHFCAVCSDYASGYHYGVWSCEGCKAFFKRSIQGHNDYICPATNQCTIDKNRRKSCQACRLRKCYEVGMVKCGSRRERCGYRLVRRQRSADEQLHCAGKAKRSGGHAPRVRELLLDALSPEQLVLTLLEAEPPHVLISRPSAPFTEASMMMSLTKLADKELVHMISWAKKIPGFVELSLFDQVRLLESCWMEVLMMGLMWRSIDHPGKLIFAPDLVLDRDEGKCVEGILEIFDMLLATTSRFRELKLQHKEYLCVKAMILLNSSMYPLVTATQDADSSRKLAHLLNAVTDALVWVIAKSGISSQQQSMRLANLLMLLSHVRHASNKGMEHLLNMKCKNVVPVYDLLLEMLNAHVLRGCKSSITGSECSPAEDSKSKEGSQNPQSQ
HePTP inh – inhibitors of human HePTP phosphatase, primary screen, biochemical, absorbance, leukemia target; Tyrosine-protein phosphatase non-receptor type 7 (Homo sapiens), P35236; recombinant HePTP phosphatase activity, OD absorbance; inhibition, % at 20 µM; 110,000 compounds, 0.64% hits; in the data active = inhibition above about 50%;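 also: plate controls were vehicle for no effect and reference inhibitor for full effect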
Smad3 inh – Smad3/FoxH1 peptide binding inhibitors, primary screen, biochemical, TR-FRET; Mothers against decapentaplegic homolog 3 (Homo sapiens), P84022; TR-FRET Smad3/Dy647-FoxH1 peptide binding, europium anti-His; inhibition, % at 25 µM; 88,000 compounds, 0.29% hits;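 active = compounds that reduce the energy-transfer binding signal between the protein and its labelled peptide by more than half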;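 also: 0% = Smad3 plus labelled peptide maximal FRET and 100% = peptide-only background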
The depositor's hits bear a star; · = no result shown; + = active, no number; [ ] = dose if it differs, or a comment. Shown are actives, neighbours in structure and some others; about 2.9% of the full set was active somewhere.

SMILES	Calb biofilm kill	ERa coact pot	ERa SRC1 inh	ERb coact inh	HePTP inh	Smad3 inh
Cc1nnc(SCC(=O)NC(=O)NCc2ccco2)n1Cc1ccccc1	5	150	52*	33	·	28
COc1ccc(-n2c(SCC(=O)Nc3nccs3)nc3sc4c(c3c2=O)CCN(C)C4)cc1	5	182	51*	25	1	4
Cc1occc1C(=O)NCCCc1ccccc1	4	103	4	58*	-2	2
CCc1c(C)sc(NC(=O)C2CCCCC2C(=O)O)c1C#N (stereo not drawn)	·	·	·	·	0	·
CCNc1cc2n(c(=O)n1)CCc1cc(OC)c(OC)cc1-2	1	98	-8	-2	1	-10
O=C(Nc1nc2ccc(Br)cc2s1)c1cccs1	·	·	·	·	2	·
CCOc1nc(-c2ccccc2)ccc1-c1noc(-c2ccncc2)n1	5	196	33	30	5	5
O=S(=O)(Nc1ccc(Nc2ccccc2)cc1)c1ccccc1	·	·	·	·	-19	·
Cc1c(C(=O)OCC2CCCO2)[nH]c2c1C(=O)CC(c1ccco1)C2 (stereo not drawn)	-3	65	54*	50*[fluorescence artefact?]	21	-5
Cc1cc(=O)[nH]c(N/N=C/c2ccccc2[N+](=O)[O-])n1	·	·	·	·	7	·
CCOc1cc(OCC)cc(C(=O)Nc2cc(-c3nc4ccccc4s3)ccc2C)c1	·	·	·	·	-7	·
O=C(Nc1ccccc1)Nc1ccc(S(=O)(=O)N2CCc3ccccc32)cc1	·	·	·	·	5	·
Cc1cc(C(=O)Nc2nnc(C3CCCCC3)s2)cs1	1	111	3	-4	5	-1
S=C(Nc1ccccc1)Nc1ccc(Nc2ccccc2)cc1	·	·	·	·	12	·
O=C1NC(=O)N(c2ccc(Cl)cc2)C(=O)/C1=C/c1cc(Br)c(O)c([N+](=O)[O-])c1	·	·	·	·	8	·
Cc1ccc(OCCOc2ccc(C=O)cc2)cc1	·	·	·	·	2	·
CCc1nc(SCC(=O)c2cccs2)c2oc3ccccc3c2n1	0	224*	-5	-9	·	-16
CC(=O)N/N=C/c1cc(C)n(-c2cc(Cl)cc(Cl)c2)c1C	·	·	·	·	-22	·
O=C(O)c1c2c(c(O)c3c1CN(C1CCCCC1)CO3)OCN(C1CCCCC1)C2	·	·	·	·	·	62*
COc1ccc(C(=CCl)c2ccc(OC)cc2)cc1	·	·	·	·	-5	·
O=C(O)c1cccc(N2C(=O)CC(Nc3ccc(N4CCOCC4)cc3)C2=O)c1 (stereo not drawn)	·	·	·	·	61*	·
Cc1ccc(C2C(C#N)=C(N)SC(N)=C2C#N)o1	6	28	50	67*[fluorescence artefact?]	4	14
COc1ccc(C(=O)Nc2ccc(O)c(-c3nc4cc(Cl)ccc4o3)c2)cc1	·	·	·	·	3	·
COc1cc(NC(=O)c2cccs2)c(OC)cc1NC(=O)c1cccs1	·	·	·	·	7	·
S=C(S)N(CCN(Cc1cccs1)C(=S)S)Cc1cccs1	·	·	·	·	67*	·
SMILES	Calb biofilm kill	ERa coact pot	ERa SRC1 inh	ERb coact inh	HePTP inh	Smad3 inh
Cc1cccn2c(=O)c3cc(C#N)c(=O)n(Cc4cccnc4)c3nc12	-2	122	-4	-4	-1	0
O=c1cc(-c2ccco2)oc2c1ccc1ccccc12	5	327*	51*[fluorescence artefact?]	52*[fluorescence artefact?]	·	1
N#Cc1nc(-c2ccc(OCc3ccc(Cl)cc3)cc2)oc1N1CCOCC1	7	278*[fluorescence artefact?]	50	25	-8	-103
COc1ccc(-c2nnc(SCC(=O)Nc3sc4c(c3C#N)CCCC4)n2-c2ccccc2)cc1	11	230*[fluorescence artefact?]	5	6	·	17
O=C(N/N=C/c1cccc(Cl)c1Cl)c1cc(Br)ccc1O	·	·	·	·	25	·
CC(=O)Nc1cc2c(cc1C(=O)c1ccccc1)OCCO2	6	67	28	63*	8	7
CCc1nnc2sc(-c3ccc(NC(=O)c4ccc5c(c4)OCCO5)cc3)nn12	-2	326*	24	-2	12	-22
COc1ccc(Cl)cc1NC(=O)c1cc2nc(-c3ccccc3)cc(C)n2n1	·	·	·	·	103*	·
CC(C)c1ccc(-c2c(C#N)c(N)nc(SCC(=O)N3CCCCCC3)c2C#N)cc1	6	260*[fluorescence artefact?]	43	50	·	42
N#CC(c1nc2ccccc2nc1N1CCCCC1)S(=O)(=O)c1ccc(Cl)cc1 (stereo not drawn)	2	231*[fluorescence artefact?]	18	43	2	2
COc1cccc(-n2c(SCC(N)=O)nc3c([nH]c4ccccc43)c2=O)c1	10	633*[fluorescence artefact?]	4	-6	7	13
CCCCc1ccc(CCCCC(=O)O)s1	·	·	·	·	-3	·
c1ccc2c(c1)nc(NCCN1CCOCC1)c1nncn12	10	114	-2	-9	7	13
CN(CC(=O)NC(c1ccccc1)c1ccccc1)Cc1nc2ccccc2c(=O)[nH]1	-2	102	4	5	·	4
COc1ccc(C(O)c2nccn2Cc2ccccc2)cc1OC (stereo not drawn)	2	108	-5	-15	·	-1
COc1ccc(/C=C2/C(=N)N3N=C(C(C)C)SC3=NC2=O)cc1OC	·	·	·	·	-1	·
CCOC(=O)c1ccccc1NC(=O)CCCOc1ccccc1	·	·	·	·	-3	·
O=c1ccc(/C=C/c2ccccc2)nn1Cc1ccc(Cl)cc1Cl	-2	+[fluorescence artefact?]	-3	9	·	3
O=S(=O)(O)c1ccc(NN(c2c(O)ccc3ccccc23)S(=O)(=O)O)cc1	·	·	·	·	·	99*
COc1ccc(C(=O)N2CCCN(C)CC2)cc1S(=O)(=O)N1CCCc2ccccc21	-7	225*	-13	-11	4	-3
COC(=O)c1ccc2c(=O)n(CCN3CCOCC3)c(SCC(=O)C(C)(C)C)nc2c1	7	786*[fluorescence artefact?]	9	4	·	-2
c1ccc2c3c([nH]c2c1)/C(=N/N=C1CCCCC1)CCC3	·	·	·	·	-3	·
O=c1oc2cc([N+](=O)[O-])ccc2nc1/C=C(\O)c1cccs1	·	·	·	·	76*	·
C=CCNc1nc(-c2cccc(OC)c2O)nc2ccccc12	5	85	58*	29	11	-1
Cc1cc(C)c(C#N)c(SCC(=O)Nc2nnc(-c3ccccc3)s2)n1	3	208*[fluorescence artefact?]	-15	6	-3	-10

Source: PubChem BioAssay (several laboratories)
